According to PubChem BioAssay (EPA / NIEHS):
“And” between values parts separate entries of the source, which are not always exact repeats. Equal entries are not always repeated. The source made the active and inactive calls. The calls were made as follows: active = hit-call score of the fitted dose curve at least 0.9, where 1 is the maximum; inactive = score below 0.9.

read-out: urokinase plasminogen activator (uPA), PLAU (gene 5328); assay: BSK_BE3C_uPA: BioMAP Diversity Plus: BE3C Assay for urokinase plasminogen activator (uPA) Biomarker Activity (AID 2283038); conditions: primary human bronchial epithelial cells; actives raise or lower the signal
Experimental: BSK_BE3C is a cell-based, multiplexed-readout assay that uses bronchial epithelial cell, a human lung primary cell, with measurements taken at 24 hours after chemical dosing in a 96-well plate.BSK_BE3CA is an assay component measured in the BSK_BE3C assay. It measures uPA antibody related to regulation of gene expression using ELISA technology.Data from the assay component BSK_BE3CA was analyzed into 1 assay endpoint. This assay endpoint, BSK_BE3CA, was analyzed with bidirectional fitting relative to DMSO as the negative control and baseline of activity. Using a type of binding reporter, gain or loss-of-signal activity can be used to understand changes in the signaling as they relate to the gene PLAU. Furthermore, this assay endpoint can be referred to as a primary readout, because this assay has produced multiple assay endpoints where this one serves a signaling function. To generalize the intended target to other relatable targets, this assay endpoint is annotated to the protease intended target family, where the subfamily is serine protease.
The levels of cell surface (or secreted, indicated by the prefix "s") biomarker endpoints were measured by ELISA. Overt cytotoxicity to cells in confluent adherent cultures (all systems other than the BT system) was assessed by measuring total protein levels using sulforhodamine B (SRB) staining in parallel cultures at the time of biomarker measurements, indicated as SRB endpoints. For proliferation assays for adherent cell types, individual cell types are cultured at sub-confluence and relative cell numbers quantified by SRB staining at time points optimized for each system (48 h: 3C and CASM3C systems; 72 h: BT and HDF3CGF systems; 96 h: SAg system). SRB was performed by staining cells with 0.1% SRB after fixation with 10% TCA and reading wells at 560 nm.Viability and proliferation of PBMC (T cells) was quantified by Alamar Blue reduction for the SAg and BT systems. For PBMC viability (referred to as PBMC Cytotoxicity within the assay endpoint names), cells were plated (75,000/well in a 96-well plate) and then chemical samples added for 1 h before addition of activators, SEB and TSST-1 (20 ng/mL final concentration each). Cells were incubated for 90 h. Then, Alamar Blue (20 uL/well) (Invitrogen, Cat DAL1100) was added for 6 h, and the plates were read with a fluorescence microplate reader at 546/580 nm (excitation/emission). For PBMC proliferation, cells were plated and activated as above but incubated for only 16 h prior to addition of Alamar Blue. Plates were read after 6 h.

Row | Compound | outcome | AC50
1 | CNC(=S)S | inactive | 
2 | CCCCNC(=O)OCC#CI |  | 32 µM (active) and 30.6 µM (active)
3 | CCOc1cc(Oc2ccc(C(F)(F)F)cc2Cl)ccc1[N+](=O)[O-] | inactive | 
4 | COP(=S)(OC)Oc1nc(Cl)c(Cl)cc1Cl | inactive | 
5 | CCOP(=S)(OCC)SCn1c(=O)oc2cc(Cl)ccc21 | inactive | 
6 | CCCC1COC(Cn2cncn2)(c2ccc(Cl)cc2Cl)O1 (stereo not given) | inactive | 
7 | COc1nc(C)nc(NC(=O)NS(=O)(=O)c2ccccc2Cl)n1 | inactive | 
8 | N#Cc1cc(Br)c(O)c(Br)c1 | inactive | 
9 | C=CCC1=C(C)[C@@H](OC(=O)[C@@H]2[C@@H](C=C(C)C)C2(C)C)CC1=O |  | 26.7 µM (active)
10 | CCCCC(CC)COC(=O)c1ccccc1C(=O)OCC(CC)CCCC (stereo not given) | inactive | 
11 | COc1cnc(OC)n2nc(NS(=O)(=O)c3c(OCC(F)F)cccc3C(F)(F)F)nc12 | inactive | 
12 | COc1nc(NC(C)C)nc(NC(C)C)n1 | inactive | 
13 | CC(C)(C)c1ccc(CSc2cnn(C(C)(C)C)c(=O)c2Cl)cc1 | inactive | 
14 | CCCN(CCC)c1c([N+](=O)[O-])cc(S(N)(=O)=O)cc1[N+](=O)[O-] |  | 33.6 µM (active) [middle of 4 runs]
15 | CS/C(C)=N/OC(=O)N(C)SN(C)C(=O)O/N=C(\C)SC | inactive | 
16 | O=C(O)COc1nc(Cl)c(Cl)cc1Cl | inactive | 
17 | CCCCNC(=O)n1c(NC(=O)OC)nc2ccccc21 | inactive | 
18 | Cc1cc(Cl)ccc1OCC(=O)O | inactive | 
19 | CN(C)C(=S)SSC(=S)N(C)C |  | 7.75 µM (active)
20 | CCON=C(CC)C1=C(O)CC(c2c(C)cc(C)cc2C)CC1=O (stereo not given) | inactive | 

Row | Compound | outcome | AC50
21 | C=CC1(C)OC(=O)N(c2cc(Cl)cc(Cl)c2)C1=O (stereo not given) | inactive | 
22 | COC(=O)N(OC)c1ccccc1COc1ccn(-c2ccc(Cl)cc2)n1 | inactive | 
23 | CCOC(=O)CC(SP(=S)(OC)OC)C(=O)OCC (stereo not given) | inactive | 
24 | C#CCOS(=O)OC1CCCCC1Oc1ccc(C(C)(C)C)cc1 (stereo not given) |  | 27 µM (active)
25 | COP(N)(=O)SC (stereo not given) | inactive | 
26 | C=CCC1=C(C)C(OC(=O)C2C(C=C(C)C)C2(C)C)CC1=O (stereo not given) | inactive | 
27 | O=C(O)c1nc(Cl)ccc1Cl | inactive | 
28 | COc1nc(C)nc(NC(=O)NS(=O)(=O)c2ccccc2CCC(F)(F)F)n1 | inactive | 
29 | CO/C=C(/C(=O)OC)c1ccccc1Oc1cc(Oc2ccccc2C#N)ncn1 | inactive | 
30 | OC(c1ccc(Cl)cc1)(c1cncnc1)c1ccccc1Cl (stereo not given) | inactive | 
31 | CC(C)C1(C)N=C(c2nc3ccccc3cc2C(=O)O)NC1=O (stereo not given) | inactive | 
32 | CON(C)C(=O)Nc1ccc(Cl)c(Cl)c1 | inactive | 
33 | CCCCOC(=O)c1ccccc1C(=O)OCCCC | inactive | 
34 | CCc1nn(C)c(C(=O)NCc2ccc(C(C)(C)C)cc2)c1Cl |  | 30.6 µM (active)
35 | COC(=O)C(C)Oc1ccc(Oc2ccc(Cl)cc2Cl)cc1 (stereo not given) | inactive | 
36 | Fc1ccc(Oc2ccnc3cc(Cl)cc(Cl)c23)cc1 |  | 36.5 µM (active)
37 | O=C(Nc1ccccc1)Nc1ccnc(Cl)c1 | inactive | 
38 | Oc1ccccc1-c1ccccc1 | inactive | 
39 | Cc1c(F)c(F)c(COC(=O)C2C(/C=C(\Cl)C(F)(F)F)C2(C)C)c(F)c1F (stereo not given) | inactive | 
40 | CNC(=O)ON=CC(C)(C)SC | inactive | 
